Most compounds without a hit are left out; they make up all but 4.8% or so of the library.
tim10-1 inh: tim10-1 yeast growth inhibition | hit rate 2.2% among 330,000 | inhibition, % at 20 µM | S. cerevisiae tim10-1 ts strain growth, BacTiter-Glo, 24 h;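 active means inhibition of at least 40%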;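 further: mutant grown at 25 °C; 0% = DMSO wells with yeast and 100% = wells holding no yeast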
tim23-1 inh: inhibits growth of tim23-1 mutant yeast; hit rate 1.3% among 330,000; S. cerevisiae tim23-1 growth, BacTiter-Glo luminescence, 24 h; inhibition, % at 20 µM;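 active means growth inhibition of the mutant yeast at or above 50%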;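 further: temperature-sensitive mutant grown at 25 °C; plate controls were DMSO-treated mutant yeast for no effect and medium wells lacking yeast for full effect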
TIM10 inh: growth inhibitors of TIM10 yeast strain | hit rate 1.4% among 330,000 | inhibition, % at 10 µM | AID 463195 | S. cerevisiae TIM10 strain growth, BacTiter-Glo luminescence, 24 h;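 active means inhibition of 40% or more at the single tested concentration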;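 further: wild-type TIM10 isogenic control strain grown at permissive 25 °C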
NALP1 yeast inh: NALP1 inhibition. S. cerevisiae NALP1/ASC/caspase-1 growth, X-gal OD620, 72 h. inhibition, % at 10 µM. hit rate 0.61% among 280,000. AID 2071; in the data active means inhibition mostly above about 24%, no sharp cut-off; inactive means mostly below about 32%
SKKanGAS inh: SKKanGAS growth inhibition; inhibition, % at 7.5 µM; S. pyogenes SKKanGAS, kanamycin growth, BacTiter-Glo, 6 h; hit rate 1.3% among 300,000;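 active means mean replicate score, as percent of positive control median, at least 50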;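 further: strain carries kanamycin resistance gene driven by streptokinase promoter and grows in 40 µg/ml kanamycin; loss of luminescence reflects streptokinase promoter inhibition or plain growth inhibition; 0% = median of DMSO wells and 100% = positive control at its reference dose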
PfHsp90 set2: reduces growth (ATP signal) of yeast expressing P. falciparum Hsp90. S. cerevisiae expressing PfHsp90, BacTiter-Glo ATP, 48 h; yeast lacking PDR1 and PDR3 efflux regulators. inhibition, % at 9.4 µM. hit rate 0.32% among 310,000. AID 504621;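 active means every replicate shows inhibition above about 80%, whatever the replicate mean, limit read from the data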;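 further: 0% = DMSO neutral controls and 100% = 20 µM radicicol positive controls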
tim10-1 confirm: confirmation of tim10-1 mutant yeast growth inhibitors; shares compounds with tim10-1 inh; S. cerevisiae tim10-1 ts strain growth, BacTiter-Glo, 24 h; inhibition, % at 20 µM; hit rate 56% among 7,400;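 active means inhibition of yeast growth at or above a set limit in either of two repeat tests at 20 µM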;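 further: tim10-1 mutant grown at permissive 25 °C to find synthetic lethal compounds; 0% = DMSO yeast wells and 100% = medium wells without yeast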
tim10 confirm: confirmation of TIM10 yeast growth inhibitors; shares compounds with TIM10 inh; S. cerevisiae tim10 strain growth, BacTiter-Glo luminescence, 24 h; inhibition, % at 10 µM; hit rate 63% among 4,600;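 active means inhibition of yeast growth at or above a set limit in either of two replicates at 10 µM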;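 further: this counterscreen used the strain with wild-type TIM10; 0% = yeast with DMSO and 100% = medium wells lacking yeast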
tim23-1 conf: tim23-1 yeast growth inhibition, confirmed; S. cerevisiae tim23-1 growth, BacTiter-Glo luminescence, 24 h; inhibition, % at 20 µM; hit rate 83% among 4,400; shares compounds with tim23-1 inh; AID 463218;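 active means inhibition above about 39% in either of two replicate wells at 20 µM, limit read from the data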;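 further: temperature-sensitive tim23-1 mutant grown at 25 °C; 0% = DMSO wells with yeast and 100% = medium wells without yeast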
Numbers without * were called inactive.

COc1ccc(-c2cccc(C3CC=CC4C3C(=O)N(Cc3ccccc3)C4c3ccc(OC)c(Cl)c3)c2)cc1 (stereo unspecified) was read as tim10-1 inh 49*, tim23-1 inh 58*, TIM10 inh 67*, NALP1 yeast inh 8, SKKanGAS inh -3, PfHsp90 set2 -9, tim10-1 confirm 37*, tim10 confirm 23 and tim23-1 conf 62*.
`CC(=O)c1sc(-c2ccc(Cl)cc2)cc1N` gave tim10-1 inh 50*, tim23-1 inh 59*, TIM10 inh 31, NALP1 yeast inh 21, SKKanGAS inh -10, PfHsp90 set2 -33, tim10-1 confirm 9 and tim23-1 conf 45*.
Screening CCCCc1ccc(/C=C2\C(=O)c3ccccc3C(O)=C2C(=O)OCC)cc1 returned tim10-1 inh 64*, tim23-1 inh 50*, TIM10 inh 47*, NALP1 yeast inh 39, SKKanGAS inh 109*, tim10-1 confirm 55*, tim10 confirm 47* and tim23-1 conf 59*.
COc1cc(/C=N/NC(=S)NC2CC3CC2C2C=CCC32)ccc1O (stereo unspecified) was read as tim10-1 inh 53*, tim23-1 inh 75*, TIM10 inh -8, NALP1 yeast inh 20, SKKanGAS inh -5, PfHsp90 set2 -12, tim10-1 confirm 42* and tim23-1 conf 62*.
Screening NC(=O)CC(NC(=O)Cc1ccc(Br)cc1)c1ccc(N2CCC(N3CCCC3)CC2)c([N+](=O)[O-])c1 (stereo unspecified) returned tim10-1 inh -8, tim23-1 inh 7, TIM10 inh -3, NALP1 yeast inh 19, SKKanGAS inh -2 and PfHsp90 set2 8.
Screening CNc1nc(N)c([N+](=O)[O-])c(Nc2cccc(F)c2)n1 returned tim10-1 inh 52*, tim23-1 inh 80*, TIM10 inh 67*, NALP1 yeast inh 8, SKKanGAS inh -4, PfHsp90 set2 12, tim10-1 confirm 48*, tim10 confirm 79* and tim23-1 conf 79*.
For CCOc1ccccc1NS(=O)(=O)c1ccc(OC)c(OC)c1 the results were tim10-1 inh 18, tim23-1 inh 24, TIM10 inh 27, NALP1 yeast inh -8 and SKKanGAS inh -13.
Cc1ccc(NC2=CC(=O)C(=O)c3ccccc32)c(C)c1 was read as tim10-1 inh 10, tim23-1 inh -7, TIM10 inh 22 and PfHsp90 set2 -14.
For Cc1oc2c(c1C(=O)N1CCC(C)CC1)C(=O)c1ccccc1C2=O the results were tim10-1 inh 52*, tim23-1 inh 74*, TIM10 inh 45*, NALP1 yeast inh 14, SKKanGAS inh 14, tim10-1 confirm 43*, tim10 confirm 40* and tim23-1 conf 67*.
COc1ccc(OC)c(N(CC(=O)NCCc2ccc(OC)c(OC)c2)S(=O)(=O)c2ccccc2)c1 was read as tim10-1 inh 23, tim23-1 inh 22, TIM10 inh 3, NALP1 yeast inh 4, SKKanGAS inh -1 and PfHsp90 set2 -8.
COCC1CCN(C(=O)c2ccc(OC)c(OC3CCN(C(C)C)CC3)c2)CC1 was read as tim10-1 inh 0, tim23-1 inh -6, TIM10 inh -4, NALP1 yeast inh 3, SKKanGAS inh 5 and PfHsp90 set2 10.
N#Cc1c([N+](=O)[O-])cc([N+](=O)[O-])cc1S(=O)(=O)Cc1ccccc1 was read as tim10-1 inh 62*, tim23-1 inh 67*, TIM10 inh 54*, PfHsp90 set2 -6, tim10-1 confirm 61*, tim10 confirm 64* and tim23-1 conf 87*.
Screening CSC1=NCCN1C(=O)Cc1ccc(F)cc1 returned tim10-1 inh -8, tim23-1 inh -13, TIM10 inh -2, NALP1 yeast inh 1, SKKanGAS inh -2 and PfHsp90 set2 -6.
For C#CCOCCOCCOCCNc1nc(N2CCN(C(=O)CCCCCCCCCCNC(=O)[C@H](CCCCN)n3cc(CCCC(=O)O)nn3)CC2)nc(N2CCN(C(=O)CCCCCCCCCCNC(=O)[C@H](CCCN=C(N)N)n3cc(C[C@@H](C)CC)nn3)CC2)n1 the results were tim10-1 inh 44*, tim23-1 inh 52*, TIM10 inh 11, SKKanGAS inh 4, PfHsp90 set2 18, tim10-1 confirm 38* and tim23-1 conf 53*.
`COC(=O)CN(C#N)c1nc(OC)nc(N(C)C)n1` gave tim10-1 inh -9, tim23-1 inh -13, TIM10 inh 8, NALP1 yeast inh -9, SKKanGAS inh -16 and PfHsp90 set2 3.
For COc1ccc(OCC(O)Cn2c(N3CCCCC3)nc3c2c(=O)n(C)c(=O)n3C)cc1 (stereo unspecified) the results were tim10-1 inh 6, tim23-1 inh 23, TIM10 inh 12, NALP1 yeast inh 9, SKKanGAS inh -3 and PfHsp90 set2 -3.
Screening C=CCNC(=O)/C(C#N)=C/c1ccccc1Cl returned tim10-1 inh 51*, tim23-1 inh 85*, TIM10 inh 66*, NALP1 yeast inh 12, SKKanGAS inh 4, PfHsp90 set2 -25, tim10-1 confirm 63*, tim10 confirm 74* and tim23-1 conf 80*.
For CN(Cc1ccccc1)C1CCCN(C(=O)c2ccc(Cl)s2)C1 (stereo unspecified) the results were tim10-1 inh 0, tim23-1 inh -3, TIM10 inh 1, NALP1 yeast inh 2, SKKanGAS inh -1 and PfHsp90 set2 -15.
CCOc1ccc(N2C(=O)CNC2=S)cc1 was read as tim10-1 inh 26, tim23-1 inh 5, TIM10 inh -21, NALP1 yeast inh -28 and SKKanGAS inh 0.
CCn1ccnc1CN(C)Cc1cn(-c2ccc(C)cc2)nc1-c1ccc(F)cc1 was read as tim10-1 inh 23, tim23-1 inh -11, TIM10 inh 3, NALP1 yeast inh 12, SKKanGAS inh 21 and PfHsp90 set2 18.
Cc1sc2nc(SCC(=O)NCc3ccco3)n(C)c(=O)c2c1C was read as tim10-1 inh 20, tim23-1 inh 24, TIM10 inh 9, NALP1 yeast inh -17, SKKanGAS inh 5 and PfHsp90 set2 -7.
Screening Oc1c(Cl)cc(Cl)cc1C=Nc1cc(C(F)(F)F)ccc1N1CCc2ccccc2C1 returned tim10-1 inh 60*, tim23-1 inh 58*, TIM10 inh 33, NALP1 yeast inh 27, SKKanGAS inh 87*, PfHsp90 set2 -15, tim10-1 confirm 36* and tim23-1 conf 59*.
Screening FC(F)(F)c1nnc2ccc(N3CCCCCC3)nn12 returned tim10-1 inh 41*, tim23-1 inh 50*, TIM10 inh 18, NALP1 yeast inh 18, PfHsp90 set2 -5, tim10-1 confirm 25 and tim23-1 conf 33.

Screening results as filed in PubChem.
